Here are results for 22 compounds from PubChem BioAssay (NCATS).

Experiment [1] is described as follows: Validation of Assay for Modulators of Lamin A Splicing (AID 1459; active = well fitted curve in the direction sought with a large enough effect in the signal ratio; the % refers to the signal ratio;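 also: cells exposed to compound for two days before reading; 0% is about no effect; ratio rise marks activators and ratio drop marks inhibitors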). In short, it runs like this:
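Splicing correction is reported by an EGFP-containing lamin A minigene in stably transfected S3 HeLa cells, while DsRed2 controls for viability and nonspecific signal. Cells are exposed to compounds for 48 hrs before the GFP over RFP ratio is taken.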

Experiment [2] has as its target DNA repair nuclease/redox regulator APEX1 (Homo sapiens) (UniProt P27695). The experiment can be described thus: qHTS Validation Assay for Inhibitors of the Human Apurinic/apyrimidinic Endonuclease 1 (APE1) (AID 1705;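 also: TAMRA fluorescence gain over two minutes as APE1 cuts a quenched THF abasic duplex; % is scaled to controls: 0 for no effect and ±100 for the full control effect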). In short, it runs like this:
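Endonuclease activity of human APE1 is followed as dequenching when the enzyme incises a tetrahydrofuran abasic site in a short duplex labelled 5'-TAMRA/3'-BHQ-2 (50 nM final), after 15 min enzyme–compound preincubation at room temperature.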
A general note: In qHTS, concentration-response curves come from the screen itself.

Experiment [3] can be described thus: Counterscreen for APE1 Inhibitors: Fluorescent Dye Displacement Validation Assay (AID 1707).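 Also: plate controls were ThO with dsDNA and no compound for no effect and ThO without dsDNA for full effect.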 The gist of the method:
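Assay buffer: Tris-HCl pH7.5 with 50mM NaCl, 2 mM MgCl2, 0.01% Tween-20. Dye 250 nM, duplex 50 nM final. Readout: decrease in ThO endpoint fluorescence, 480 nm excitation, 540 nm emission.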
On the technique in general: A counterscreen serves to expose hits that act by an unwanted route or on another target.

Experiment [4] addresses Endonuclease 4 (Escherichia coli (strain K12)) (UniProt P0A6C1). The experiment can be described thus: Counterscreen for APE1 Inhibitors: qHTS Validation Assay for Inhibitors of Endonuclease IV (AID 1708). Also: % is scaled to controls: 0 for no effect and ±100 for the full control effect. In short, it runs like this: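 qHTS concentration-response format; LOPAC1280 tested under APE1-screen conditions. 2 nM enzyme, 15 min compound preincubation at RT, then 50 nM TAMRA/BHQ-2 abasic substrate; kinetic fluorescence read, three reads at 60 s intervals.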

Experiment [5] is described as follows: qHTS for differential inhibitors of proliferation of Plasmodium falciparum line 7G8 (AID 1815).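 Also: parasite growth measured after three days of incubation.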 Also: potency is read from the fitted curve at half-maximal effect.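 As to activity change, negative = inhibition: plate controls were vehicle wells for no effect and reference inhibitor wells for full effect.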
In experiment [6] the target is Alpha-galactosidase (Coffea arabica) (UniProt Q42656). The experiment can be described thus: Counterscreen for Glucocerebrosidase Inhibitors: qHTS Assay for Coffee Bean alpha-Galactosidase at pH 5.9 (AID 998).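 Also: plate controls were uninhibited enzyme for no effect and no-enzyme basal signal for full effect.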 In short, it runs like this: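 Compounds were titrated from 0.7 nM to 77 uM against green coffee bean alpha-galactosidase (2 nM) using 80 uM fluorogenic 4-methylumbelliferyl substrate. After 20 min at room temperature, reactions were stopped at pH 10 and read by fluorescence.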
Sequence of Alpha-galactosidase (Coffea arabica) (Q42656 whole entry, looked up): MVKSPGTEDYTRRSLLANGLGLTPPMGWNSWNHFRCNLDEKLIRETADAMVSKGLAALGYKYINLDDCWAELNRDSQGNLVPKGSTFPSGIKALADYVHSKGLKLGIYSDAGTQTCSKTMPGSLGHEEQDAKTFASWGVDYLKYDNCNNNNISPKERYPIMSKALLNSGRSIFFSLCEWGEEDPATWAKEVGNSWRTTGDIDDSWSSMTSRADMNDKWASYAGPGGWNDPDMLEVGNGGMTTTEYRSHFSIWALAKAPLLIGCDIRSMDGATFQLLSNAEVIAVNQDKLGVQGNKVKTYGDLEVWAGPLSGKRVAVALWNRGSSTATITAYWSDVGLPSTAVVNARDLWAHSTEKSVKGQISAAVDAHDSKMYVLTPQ

Experiment [7] deals with Alpha-galactosidase A (Homo sapiens) (UniProt P06280). The experiment can be described thus: Counterscreen for Glucocerebrosidase Inhibitors: qHTS Assay for Human alpha-Galactosidase at pH 4.5 (AID 992). Also: 0% is about no effect. The gist of the method: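 Concentration-response curves (0.7 nM to 77 uM final) were modeled with the Hill equation to give AC50. Reactions: 2 nM enzyme, 80 uM fluorogenic alpha-galactoside, pH 4.5 citric acid buffer, 20 min, room temperature.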
Sequence of Alpha-galactosidase A (Homo sapiens) (P06280 whole entry, looked up): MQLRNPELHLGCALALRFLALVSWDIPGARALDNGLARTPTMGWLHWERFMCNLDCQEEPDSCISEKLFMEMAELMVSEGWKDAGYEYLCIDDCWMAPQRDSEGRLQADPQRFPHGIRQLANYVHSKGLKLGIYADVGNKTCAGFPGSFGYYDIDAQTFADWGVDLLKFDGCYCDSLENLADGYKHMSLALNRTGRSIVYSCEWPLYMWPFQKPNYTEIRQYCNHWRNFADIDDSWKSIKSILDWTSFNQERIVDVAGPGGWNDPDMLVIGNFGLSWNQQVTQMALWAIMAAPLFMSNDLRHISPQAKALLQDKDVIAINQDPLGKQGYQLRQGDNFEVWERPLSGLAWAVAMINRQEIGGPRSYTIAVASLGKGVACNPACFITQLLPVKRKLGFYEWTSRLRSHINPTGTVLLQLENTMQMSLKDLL

Experiment [8] deals with alpha-glucosidase (Oryza sativa, rice) (UniProt Q653V4). The experiment can be described thus: Counterscreen for Glucocerebrosidase Inhibitors: qHTS Assay for Rice alpha-Glucosidase at pH 5.0 (AID 997).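 Also: 0% = full activity with enzyme and -100% = basal without enzyme.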 The gist of the method:
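Rice alpha-glucosidase (4 nM final) with 400 uM 4-methylumbelliferyl-alpha-D-glucopyranoside in citrate buffer pH 5.0, 20 min at room temperature, stopped at pH 10; fluorescence 365/440 nm, compounds 0.7 nM–77 uM, AC50 from Hill fits.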

Experiment [9] in a line: qHTS Assay for Lipid Storage Modulators (AID 1519; calls by dose curve; as to activity change, negative = inhibition: % is scaled to controls: 0 for no effect and ±100 for the full control effect). To be noted: Drosophila S3 cells, BODIPY lipid droplet/cell ratio, laser cytometry, cells loaded with oleic acid. The gist of the method:
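Cells seeded at 5,000 per well were treated with compounds over a concentration series and loaded with oleic acid (400 uM, as added). Lipid droplet fluorescence (488 nm excitation, 500-530 nm channel) was read by laser-scanning cytometry and normalized to 20 uM Triacsin C.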

Setting [10] is: measured here: cell count channel max response.
[11] abbreviates: measured here: lipid channel max response.

Where “and” joins values, the source holds several entries; their conditions need not be identical. Equal entries are not always repeated. Results filed as inconclusive are left out. Calls of active or inactive are those of the source. Unless noted, calls follow the shape of the dose curve; as a rule, active = well fitted curve in the direction sought with a large enough effect; inconclusive = small, poorly fitted or top-dose-only effect, or another doubt; inactive = no such curve, though single readings can be large; an effect the other way counts as inactive or inconclusive.

Sequence of DNA repair nuclease/redox regulator APEX1 (Homo sapiens) (P27695 whole entry, looked up): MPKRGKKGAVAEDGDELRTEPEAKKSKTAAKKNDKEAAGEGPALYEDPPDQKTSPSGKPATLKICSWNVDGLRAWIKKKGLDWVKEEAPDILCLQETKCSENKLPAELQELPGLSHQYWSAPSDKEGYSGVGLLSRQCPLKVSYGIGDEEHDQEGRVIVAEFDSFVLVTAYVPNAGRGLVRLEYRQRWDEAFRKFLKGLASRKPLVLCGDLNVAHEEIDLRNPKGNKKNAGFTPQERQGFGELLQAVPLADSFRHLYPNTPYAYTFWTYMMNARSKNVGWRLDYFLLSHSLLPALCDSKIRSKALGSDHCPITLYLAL

Take `C=CCN1CC[C@]23CCCCC2[C@H]1Cc1ccc(O)cc13` (some centres not stated): the compound was classed as inactive in experiment [1]. The Potency entry in experiment [2], in [3] and in [4] was “inactive” in each case. For the same compound, the Potency in experiment [5] is 11.2 µM (active).

Take `C[N+](C)(C)CC(=O)O`: the compound was called inactive in experiment [6] and in [1]. Moreover, the Potency entry in experiment [2], in [3], in experiment [4] and in experiment [5] was “inactive” each time.

In the case of `CC1=NN=C(c2ccc(N)cc2)c2cc3c(cc2C1)OCO3`, the compound was called inactive in [7], in experiment [8], in [6] and in experiment [1]. Besides, the Potency result in experiment [2], in experiment [3] and in experiment [4] was “inactive” throughout. Besides, in [5], the Potency was 10 µM (active).

Take `CN1C2CCC1CC(OC(=O)c1cc(Cl)cc(Cl)c1)C2` (configuration not stated): the result in experiment [1] was inactive. The Potency entry in experiment [2], in experiment [3] and in experiment [4] was “inactive” each time. Besides, in experiment [5], the Potency is 6.31 µM (active).

On to `C[C@@H](N)Cc1cnc[nH]1`, for which, in [1], the compound was classed as inactive. Also, in experiment [9] (at 57.5 µM (top of the series)), the activity change, negative = inhibition is 0.775% (inactive). The max response was -2.18% in experiment [9] (setting [10]) and -3.82% in experiment [9] (setting [11]). Moreover, the Potency entry in [2] and in experiment [3] was “inactive” in each case.

Regarding `CNCCc1c[nH]c2ccc(O)cc12`, the result in [7], in [8], in experiment [6] and in experiment [1] was inactive. Moreover, in experiment [9] (at 57.5 µM (top of the series)), the activity change, negative = inhibition is 1.79% (inactive) and 0.655% (inactive). Moreover, the max response in experiment [9] (setting [10]) was 5.25% and 4.7%; in experiment [9] (setting [11]) it was 5.9% and 3.87%. Further, the Potency entry in experiment [2], in [3], in experiment [4] and in [5] was “inactive” each time.

Take `CC[C@@H]1C(=O)OC[C@@H]1Cc1cncn1C`: the compound was classed as inactive in experiment [1]. Moreover, the Potency result in experiment [2], in experiment [3], in [4] and in experiment [5] was “inactive” throughout.

Turning to `NC(=NCCC[C@H](N)C(=O)O)N[N+](=O)[O-]`, the outcome in experiment [7], in experiment [8], in experiment [6] and in experiment [1] was inactive. Moreover, the activity change, negative = inhibition in experiment [9] (at 57.5 µM (top of the series)) is 0.0348% (inactive). The max response was -0.432% in experiment [9] (setting [10]) and 0.435% in [9] (setting [11]). The Potency entry in experiment [2], in experiment [3], in experiment [4] and in [5] was “inactive” each time.

On to `Cc1nccc2c1[nH]c1ccccc12`, for which the compound was called inactive in [7], in experiment [8], in experiment [6] and in [1]. For the same compound, the values for the activity change, negative = inhibition in experiment [9] (at 25.7 µM (top of the series)) and in [9] (at 57.5 µM (top of the series)) were 0.405% (inactive) and 2.54% (inactive), respectively. The max response in experiment [9] (setting [10]) is 6.61% and 77.2%; in experiment [9] (setting [11]), 6.19% and 80.2%. Also, the Potency result in experiment [3] and in experiment [4] was “inactive” throughout. Moreover, the Potency in [5] was 14.1 µM (active).

As to `O=C1CCCN1CC#CCN1CCCC1`, the result in [7], in [8], in experiment [6] and in [1] was inactive. The activity change, negative = inhibition in experiment [9] (at 57.5 µM (top of the series)) was 5.07% (inactive) and 8.93% (inactive) and 0.711% (inactive). Further, the max response is 5.66% and 4.2% and 20.8% in experiment [9] (setting [10]); 13% and 25.8% and 21.1% in [9] (setting [11]). The Potency entry in experiment [2], in [3], in experiment [4] and in experiment [5] was “inactive” throughout.

On to `C[N+]1(C)C2CCC1CC(OC(=O)C(CO)c1ccccc1)C2` (configuration not stated), for which the compound was classed as inactive in experiment [1]. For the same compound, the Potency result in experiment [2], in experiment [3], in [4] and in [5] was “inactive” in each case.

Consider `CC(C)Oc1cccnc1N(C)C1CCN(Cc2ccccc2)CC1`, for which the outcome in experiment [7], in experiment [8], in [6] and in experiment [1] was inactive. Moreover, the Potency entry in experiment [2], in [3] and in [4] was “inactive” in each case.

Consider `COc1cc(C(O)CN)ccc1O` (configuration not stated), for which the compound was classed as inactive in [1]. Further, the Potency result in experiment [2], in experiment [3], in experiment [4] and in experiment [5] was “inactive” throughout.

Consider `CCCN(CCC)[C@@H]1CCc2ccc(O)cc2C1`, for which the compound was called inactive in experiment [7], in experiment [8], in [6] and in [1]. In addition, the activity change, negative = inhibition in experiment [9] (at 57.5 µM (top of the series)) is -4.72% (inactive) and 0.978% (inactive). Moreover, the max response in [9] (setting [10]) was -36.9% and -10.5%; in [9] (setting [11]), -41.2% and -9.44%. Further, the Potency entry in experiment [2], in experiment [3] and in experiment [4] was “inactive” throughout. For the same compound, the Potency in [5] was 8.91 µM (active).

As for `O=C(Cc1ccc(Cl)c(Cl)c1)N1CCCCC1CN1CCCC1` (configuration not stated), the call in experiment [1] was inactive. For the same compound, the activity change, negative = inhibition in [9] (at 57.5 µM (top of the series)) is 3.16% (inactive). For the same compound, the max response in experiment [9] (setting [10]) was 16.5%; in [9] (setting [11]) it was 19.9%. The Potency entry in [2], in experiment [3] and in experiment [4] was “inactive” throughout. The Potency in experiment [5] was 5.01 µM (active).

With `NCc1cc(=O)[nH]o1`, the result in experiment [7], in [8], in experiment [6] and in experiment [1] was inactive. Also, the activity change, negative = inhibition in [9] (at 57.5 µM (top of the series)) was -0.672% (inactive). The results for the max response in experiment [9] (setting [10]) and in [9] (setting [11]) were 5.31% and 4.46%, respectively. The Potency result in [2], in [3], in [4] and in experiment [5] was “inactive” each time.

For `NC(CCP(=O)(O)O)C(=O)O` (configuration not stated), the result in experiment [1] was inactive. The activity change, negative = inhibition in experiment [9] (at 57.5 µM (top of the series)) was 2.25% (inactive). In addition, the figures for the max response in experiment [9] (setting [10]) and in experiment [9] (setting [11]) were 14.5% and 18.2%, respectively. The Potency entry in experiment [2], in [3] and in experiment [5] was “inactive” each time.

On to `C[C@@H]1O[C@H](C[N+](C)(C)C)C[C@H]1O`, for which the compound was called inactive in experiment [7], in [8], in experiment [6] and in experiment [1]. In addition, the Potency result in experiment [2], in experiment [3], in [4] and in [5] was “inactive” throughout.

Take `CCCN1CCO[C@@H]2c3cc(O)ccc3OC[C@H]21`: the compound was called inactive in experiment [7], in [8], in experiment [6] and in [1]. For the same compound, the Potency result in experiment [2], in [3], in experiment [4] and in experiment [5] was “inactive” throughout.

On to `C[C@]12N[C@H](Cc3ccccc31)c1ccccc12`, for which the compound was classed as inactive in experiment [7], in experiment [8], in [6] and in [1]. The activity change, negative = inhibition in [9] (at 57.5 µM (top of the series)) is -1.18% (inactive). Further, the figures for the max response in experiment [9] (setting [10]) and in [9] (setting [11]) were 51.7% and 40.7%, respectively. Also, the Potency entry in experiment [2], in experiment [3] and in experiment [4] was “inactive” in each case.

In the case of `CCCCc1ccc(C(=O)O)nc1`, the compound was classed as inactive in experiment [7], in [8], in experiment [6] and in experiment [1]. Besides, the values for the activity change, negative = inhibition in experiment [9] (at 25.7 µM (top of the series)) and in experiment [9] (at 57.5 µM (top of the series)) were -2.75% (inactive) and 1.57% (inactive), respectively. Besides, the max response in [9] (setting [10]) was 0.85% and 4.91%; in experiment [9] (setting [11]), -1.53% and 6.42%. For the same compound, the Potency entry in experiment [2], in experiment [3] and in experiment [5] was “inactive” throughout.

For `NC1CCc2cc(O)c(O)cc2C1` (configuration not stated), in experiment [1], the outcome was inactive. The activity change, negative = inhibition in [9] (at 57.5 µM (top of the series)) was -0.984% (inactive). Further, the max response is -18.2% in [9] (setting [10]) and -19.2% in [9] (setting [11]). Also, the Potency result in experiment [2], in experiment [4] and in experiment [5] was “inactive” each time.
